Results as given in PubChem BioAssay (NCATS).
Records with an inconclusive call do not appear. A call without a number means that no potency is given here. A number with no mark means an inactive call. Activity calls are given as the source filed them. Calls come from the whole dose curve; as a rule, active = well fitted cell-killing curve with a large enough effect; inconclusive = small, poorly fitted or top-dose-only effect, or effect the other way; inactive = no such curve, though single readings can be large or run the other way.

Key:
[1] = Viability qHTS for spleen associated tyrosine kinase inhibitor (SYKi) naive MV4-11 cells (AID 1963823); note: nearly all actives have a fitted effect of over 40% in size
Method in brief: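 CellTiter-Glo luminescence, 10 min room-temperature incubation, gave viability. Cells: naive MV4-11 (500/well), treated 72 hr at 37 C, 5% CO2.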

[2] = Viability qHTS for spleen associated tyrosine kinase inhibitor (SYKi) drug resistant MV4-11 cells (AID 1963824); note: nearly all actives have a fitted effect of over 35% in size
Method in brief: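 SYK inhibitor-resistant MV4-11 AML cells, 500 per well, added to predispensed compounds and incubated 72 hr at 37 C, 5% CO2. Viability measured by CellTiter-Glo luminescence after 10 min at room temperature.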
Potency is the fitted concentration of half-maximal effect.

Compound | Potency [1] | Potency [2] | viability (% of control) [1] | viability, % of control [2]
CC(=O)C1(C)CCC2C3C=C(C)C4=CC(=O)CCC4(C)C3CCC21C (centres undefined) | 5.8 µM (active) | 7.31 µM (active) |  | 
CCC(C)/C=C(C)/C=C/C1=CC2=C(Cl)C(=O)C(C)(OC(C)=O)C(=O)C2=CN1C(CCCN=C(N)N)C(=O)O (centres undefined) | inactive | inactive |  | 
CC[C@H]1OC(=O)[C@H](C)[C@@H](O[C@H]2C[C@@](C)(OC)[C@@H](O)[C@H](C)O2)[C@H](C)[C@@H](O[C@@H]2O[C@H](C)C[C@H](N(C)C)[C@H]2O)[C@](C)(O)C[C@@H](C)/C(=N/OCOCCOC)[C@H](C)[C@@H](O)[C@]1(C)O | inactive | inactive |  | 
CCN(CC)CC1CCN(c2ncc3ncnc(Nc4ccc(F)c(Cl)c4)c3n2)CC1 | 2.91 µM (active) | 2.91 µM (active) |  | 
CC1(C)CC[C@]2(C(=O)O[C@@H]3O[C@H](CO)[C@@H](O)[C@H](O)[C@H]3O)CC[C@]3(C)C(=CCC4[C@@]5(C)CC[C@H](O[C@@H]6O[C@H](C(=O)O)[C@@H](O)[C@H](O)[C@H]6O)[C@@](C)(CO)C5CC[C@]43C)C2C1 (some centres undefined) |  |  | 98% [at 9.25 µM] | 100% [at 9.25 µM]
C=CC(=O)Nc1ccc(CN2C(=O)N(c3cc(OC)cc(OC)c3)Cc3cnc(Nc4ccc(N5CCN(C)CC5)cc4)nc32)cc1 | 1.16 µM (active) | 1.3 µM (active) |  | 
CC(C)=CCC[C@@](C)(O)[C@H]1CC[C@]2(C)[C@@H]1[C@H](O)CC1[C@@]3(C)CC[C@H](O[C@@H]4O[C@H](CO)[C@@H](O)[C@H](O)[C@H]4O[C@@H]4O[C@H](CO)[C@@H](O)[C@H](O)[C@H]4O)C(C)(C)[C@@H]3CC[C@]12C (some centres undefined) | inactive | inactive |  | 
N#Cc1c(Oc2ccc(F)c(NC(=O)Cc3cccc(C(F)(F)F)c3)c2)ccc2nc(NC(=O)C3CC3)sc12 | 1.46 µM (active) | 1.64 µM (active) |  | 
CC(=O)/C=C/C1(O)C(C)CC(O[C@@H]2O[C@H](CO)[C@@H](O)[C@H](O)[C@H]2O)CC1(C)C (some centres undefined) | inactive | inactive |  | 
Cc1ccc(-c2c(-c3nn(C)c4ncnc(N5CC[C@H](N6CCCCC6)C5)c34)cnn2C)cc1 | inactive | inactive |  | 
COc1cc(O[C@@H]2O[C@H](CO[C@H]3OC[C@](O)(CO)[C@H]3O)[C@@H](O)[C@H](O)[C@H]2O)cc(OC)c1O | inactive | inactive |  | 
C[C@@H]1O[C@@H](O[C@H]2[C@H](OC(=O)C34CCC(C)(C)CC3C3=CCC5C6(C)CC(O)C(O[C@@H]7O[C@H](CO)[C@@H](O)[C@H](O)[C@H]7O)C(C)(C(=O)O)C6CCC5(C)C3(CO)CC4)O[C@H](C)[C@H](O)[C@@H]2O)[C@H](O)[C@H](O)[C@H]1O[C@@H]1OC[C@@H](O)[C@H](O)[C@H]1O (some centres undefined) |  |  | 87% [at 9.25 µM] | 109% [at 9.25 µM]
COc1cc(C(=O)OCCCN2CCCN(CCCOC(=O)c3cc(OC)c(OC)c(OC)c3)CC2)cc(OC)c1OC | 21.1 µM (active) | 21.1 µM (active) |  | 
COc1cc(/C=C/C(=O)O)ccc1O[C@@H]1O[C@H](CO)[C@@H](O)[C@H](O)[C@H]1O[C@@H]1OC[C@](O)(CO)[C@H]1O | inactive | inactive |  | 
C=C(C)[C@@H]1CC[C@]2(C)CC[C@]3(C)C(CCC4[C@@]5(C)CC[C@H](O)C(C)(C)C5CC[C@]43C)C12 (some centres undefined) | inactive | inactive |  | 
CC1=C2CC(O)(C(C)(C)O)C(O[C@@H]3O[C@H](CO)[C@@H](O)[C@H](O)[C@H]3O)CC(C)C2CC1=O (some centres undefined) | inactive | inactive |  | 
CC(=O)CCC1=C(C)C(O[C@@H]2O[C@H](CO)[C@@H](O)[C@H](O)[C@H]2O)C(O)CC1(C)C (some centres undefined) | inactive | inactive |  | 
CNc1cccc(CCOc2ccc3c(c2)CN(CC(F)(F)F)C(=O)[C@H](CC(=O)O)C3)n1 | inactive | inactive |  | 
COc1ccc(CNC(=O)c2cc(-c3cncc(C)c3)ncc2-c2nccs2)nc1OC | inactive | inactive |  | 
CCOC(=O)C1=Cc2ccc(C(F)(F)C(F)(F)F)cc2N=C(N)C1 | 20.6 µM (active) | 20.6 µM (active) |  | 
NC(=O)[C@H](Cc1ccccc1)NC(=O)[C@H](CCCN=C(N)N)NC(=O)C12CC3CC(CC(C3)C1)C2 |  |  | 88.8% [at 9.25 µM] | 78% [at 9.25 µM]
CC1(C=O)CC[C@]2(C(=O)O[C@@H]3O[C@H](CO)[C@@H](O)[C@H](O)[C@H]3O)CC[C@]3(C)C(=CCC4[C@@]5(C)C[C@H](O)[C@H](O[C@@H]6OC[C@@H](O)[C@H](O)[C@H]6O)[C@@](C)(CO)C5CC[C@]43C)C2C1 (some centres undefined) |  |  | 95.5% [at 9.25 µM] | 103% [at 9.25 µM]
